Pf growth 96h: Primary qHTS for delayed death inhibitors of the malarial parasite plastid, 96 hour incubation; Potency, µM (highest dose often 28.7 µM), actives largely listed as inhibitors; hit rate 6.9% among 320,000; P. falciparum luciferase reporter growth, 96 h
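Two parasite generations (96 h, 37 C, 5% CO2) of compound exposure in infected erythrocytes (0.05% parasitemia, 2% hematocrit). Luciferase-reporter P. falciparum; decreased luminescence indicates inhibited growth, aimed at apicoplast-acting delayed death.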
Cycloheximide cs: Cycloheximide Counterscreen for Small Molecule Inhibitors of Shiga Toxin; cell reporter, cycloheximide protein synthesis inhibition counterscreen; max response, %; hit rate 12% among 300,000; in the data active = max response mostly above about 13%, no sharp cut-off; inactive = mostly below about 14%; note: read at 38.3 µM for the half of the compounds with a filed dose
Pf growth 48h: Primary qHTS for delayed death inhibitors of the malarial parasite plastid, 48 hour incubation. P. falciparum luciferase growth in erythrocytes, 48 h. Potency, µM (doses to about 28.7 µM), hits mostly inhibitors. hit rate 5.9% among 310,000. AID 504832, 2011
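Luciferase-expressing P. falciparum in infected erythrocytes (2% hematocrit, 0.1% parasitemia final) in RPMI 1640/0.5% Albumax were exposed to compound for 48 hours at 37 C, 5% CO2; growth read as luminescence.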
NS1 function inh: qHTS Assay for Inhibitors of Influenza NS1 Protein Function | AID 2326, 2010 | Potency, µM (doses to about 46.1 µM) | hit rate 0.4% among 270,000; calls by dose curve; note: actives are rising curves; nearly all actives have a fitted effect of over 50% in size
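Growth recovery, yeast-based: influenza A NS1 expressed in S. cerevisiae causes slow growth, and suppressors are detected by OD600. The parent strain without NS1 is used as positive control.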
Shiga inhibitor: A qHTS for Small Molecule Inhibitors of Shiga Toxin; Vero cells, Shiga toxin protein synthesis inhibition reporter; hit rate 9.2% among 290,000; inhibition, % at 38.7 µM; in the data active = inhibition mostly above about 28%, no sharp cut-off; inactive = mostly below about 43%
Sm TGR inh: qHTS Assay for the Inhibitors of Schistosoma Mansoni Peroxiredoxins. Schistosoma mansoni thioredoxin glutathione reductase (TGR), Q962Y6. purified TGR, DTNB reduction, TNB absorbance 405 nm. Potency, µM (top dose mostly 114 µM), actives largely listed as inhibitors. hit rate 3% among 360,000. AID 485364, 2010; note: nearly all actives have a fitted effect of over 60% in size
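TGR 20 nM + NADPH 100 uM (dispensed conc.), cpd preinc 15 min RT; start with NADPH (500 uM addition) then DTNB (15 mM addition). Kinetic TNB absorbance, 405 nm filter. Four-parameter Hill fit across titration.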
Hits are given with their value; – = inactive; ? = inconclusive; · = no result given; + = active, no number; ! = a repeat was not active; [ ] = dose if it differs, or a comment. Sampled rows, rich in hits. Any-hit rate of the full collection: about 21%. Unless noted, calls come from the whole dose curve; as a rule, active = well fitted curve in the direction sought with a large enough effect; inconclusive = small, poorly fitted or top-dose-only effect, or another doubt; inactive = no such curve, though single readings can be large; an effect the other way counts as inactive or inconclusive.

SMILES	Pf growth 96h	Cycloheximide cs	Pf growth 48h	NS1 function inh	Shiga inhibitor	Sm TGR inh
COC(=O)CCS(=O)(=O)c1nc(-c2ccccc2)cc(C(F)(F)F)n1	·	–	–	–	–	8.91µM
COc1ccc(N(CC(=O)Nc2ccc3c(c2)OCO3)S(=O)(=O)c2ccccc2)cc1OC	?	–	2.9µM	–	–	–
C=CCN=c1scc(-c2ccco2)n1/N=C/c1ccc(O)c(O)c1O	?	–	?	–	–	–
Cc1cccc(NCCC(=O)c2ccc(Br)cc2)c1	–	24	–	–	–	5.6µM
COCCC(=O)N1CCC(Oc2ccc(C(=O)NCCC3=CCCCC3)cc2)CC1	?	19.2	–	–	–	–
CCCC1=[N+](CC(=O)c2ccc(Br)cc2)CCn2cccc21	?	–	12µM	–	–	?
COCCCNC(=O)Cc1c(C)c2c(cc(C)c3c(C(C)(C)C)coc32)oc1=O	–	–	–	–	–	–
CS(=O)(=O)N1CCN(c2ccc(NC(=O)Cc3ccccc3)cc2)CC1	–	–	·	–	–	–
Cn1cnc([N+](=O)[O-])c1Sc1nc(N)nc2c1ncn2[C@H]1C[C@H](O)[C@@H](CO)O1	·	·	·	–	·	·
COc1cc(C(=O)NC(=S)Nc2ccc(Cc3ccncc3)cc2)cc(OC)c1OC	–	–	10µM	–	–	?
Cc1ccccc1NC(=O)CCCn1nc(C)c2c(C)n(-c3ccccc3)nc2c1=O	?	–	–	–	–	–
Cc1cccc(C(=O)N2CCC(Cc3ccccc3)CC2)c1[N+](=O)[O-]	0.928µM	–	–	–	–	–
Cc1cccc(NC(=O)c2ccc(N3CCOCC3)c([N+](=O)[O-])c2)n1	–	38.2	–	–	72.3	–
Cc1ccc(N2C(=O)CS(=O)(=O)CC2=O)cc1	–	–	–	–	–	8.9µM
CCOC(=O)c1c(NC(=O)CSc2nc3ccccc3c(=O)n2-c2ccc(F)cc2)sc(C(C)=O)c1C	3.3µM	–	4.1µM	–	–	–
CCCCc1cc(=O)oc2cc(OS(C)(=O)=O)ccc12	–	20.4	–	–	–	–
CCCCCc1cc(=O)oc2c(C(CCN(CC)CC)c3ccc(OC)cc3)c(OC)cc(OC)c12 (stereo not given)	1.9µM	–	3.3µM	–	–	–
O=C(Nn1c(Cc2ccccc2)nc2ccccc2c1=O)c1c(O)c2cccc3c2n(c1=O)CCC3	–	–	–	–	–	–
CCCCN(C)CC(O)Cn1cc(/C=C/C(=O)c2cccs2)c2ccccc21 (stereo not given)	4.1µM	–	8.3µM	–	–	–
Cc1cccc(C)c1OCc1n[nH]c(=S)o1	–	–	–	–	–	31.6µM
COc1ccc(N2C(=O)/C(=C/c3ccc(N(C)C)o3)C(=O)NC2=S)cc1	–	–	·	–	–	?
Cc1ccc(NC(=O)Cn2cccc2)cc1C	–	15	–	–	–	–
Cc1ccc(CC(=O)N2CCN(c3ccccc3F)CC2)cc1	?	13.1	–	–	–	·
Cc1ccc(NC(=O)Cn2cccc2)cc1Cl	?	–	–	–	–	32µM
CNc1nc(Cl)c(SC)c(NCc2cccc(OC)c2)n1	–	–	–	–	–	–
SMILES	Pf growth 96h	Cycloheximide cs	Pf growth 48h	NS1 function inh	Shiga inhibitor	Sm TGR inh
COCn1c(-c2ccc(OC)cc2)nc2ccccc21	?	51.1	–	–	+	–
Cc1c(Cl)cccc1NC(=O)CCC(=O)c1cccs1	–	–	–	–	–	–
CN1C(=O)C(=Cc2ccc(N3CCCCC3)o2)C(=O)N(C)C1=S	–	–	–	–	–	–
COc1ccc(OC)c(S(=O)(=O)NCC(=O)NC2CCCc3ccccc32)c1 (stereo not given)	–	·	–	·	·	–
O=C(Nc1cccc(Cl)c1)OCC#CCCl	·	–	·	·	–	·
COc1ccc(C(=O)Nc2ccc(-c3ccc(C)o3)cc2)cc1S(=O)(=O)N1CCOCC1	·	19	?	–	–	50µM
O=c1cccccc1NN=C1CCCCC1	–	35.4	?	–	80.0	?
COc1cc(Cl)c(C)cc1NC(=O)CC1Oc2ccccc2NC1=O (stereo not given)	·	·	·	·	·	–
CN1C(=O)[C@@H]2C[C@@]3([C@@]45C[C@H]6C(=O)N(C)[C@@H](Cc7ccccc7)C(=O)N6[C@@H]4Nc4ccccc45)c4ccccc4N[C@H]3N2C(=O)[C@@H]1Cc1ccccc1	?	·	11.7µM	·	·	–
CC1(C)CC(=O)C/C(=N\NC(=O)C2CC2c2ccccc2)C1 (stereo not given)	–	–	–	·	44	?
COc1ccc2[nH]c(=O)c(CNc3ccccc3C)cc2c1	–	43	–	–	90	?
O=C(O)c1ccc([N+](=O)[O-])c(P(=O)(O)O)c1	·	·	·	–	·	·
Cc1cccc(NC(=O)CSCC(=O)Nc2cc(S(=O)(=O)N3CCOCC3)ccc2OC(C)C)c1	?	·	?	·	·	–
Cc1cccc(NC(=O)C(=O)NCC(c2cccnc2)N2CCc3ccccc32)c1C (stereo not given)	·	·	·	·	·	–
COc1ccccc1Nc1nc(-c2sc(NC(=O)c3ccco3)nc2C)cs1	9.3µM	–	12µM	–	–	–
CC(=O)c1ccc(OCc2cc(C(=O)N(C)Cc3ccccn3)no2)cc1	10.4µM	62.2	–	–	52.0	12.6µM
C#CCOc1c(Br)cc(C2C(C(=O)OC)=C(C)NC3=C2C(=O)c2ccccc23)cc1OCC (stereo not given)	·	·	·	·	·	28.2µM
O=C(Nc1ccn(Cc2ccccc2)n1)c1ccc(F)cc1	–	45.0	–	–	85.0	–
O=c1[nH]c2cc(Cl)ccc2n(CCNc2ncc(C(F)(F)F)cc2Cl)c1=O	–	–	–	–	–	–
Cn1c(=O)n(CC(=O)NCC2CCCO2)c(=O)c2c3c(sc21)CCCC3 (stereo not given)	–	–	–	–	–	–
C/C=C/c1ccc(OCCOc2cc(C=O)ccc2OC)c(OC)c1	?	52	–	–	62	–
COc1ccc(-c2c3c(=O)n(C)c(=O)n(C)c3c3n2-c2ccccc2NC3c2ccco2)cc1 (stereo not given)	·	·	·	·	·	–
CCCCC[C@]12Cc3ccccc3C(O1)c1c(cc(C)oc1=O)O2	0.675µM	–	–[5.75 µM]	–	–	–[22.9 µM]
CC(C)(C)OC(=O)NCCCCCc1cn(CC(=O)NCCCCCCCCCCC(=O)N2CCN(C(=O)OC(C)(C)C)CC2)nn1	?	·	?	·	·	–
COc1ccc(C(=O)NCC(c2ccco2)S(=O)(=O)c2cccs2)cc1OC (stereo not given)	·	·	·	·	·	1.3µM
SMILES	Pf growth 96h	Cycloheximide cs	Pf growth 48h	NS1 function inh	Shiga inhibitor	Sm TGR inh
CCC(=O)Nc1ccc(C(=O)COC(=O)c2sc(C)nc2C)cc1	–	·	–	·	·	–
CN1CCN(C(=O)/C=C/c2ccc3c(c2)OCO3)CC1	–	26	–	–	–	–
COc1ccc2c(c1)c(CC(=O)Nc1ccc(C(C)=O)cc1)c(C)n2C(=O)c1ccc(Cl)cc1	–	47	–	–	83!	–
COc1cccc(CN(C)C(=O)c2cc(COc3ccc4ncccc4c3)on2)c1	–	–	–	–	–	–
CCOC(=O)Nc1ccc2c(c1)N(C(=O)CN(CC)CC)c1ccccc1CC2	?	–	?	–	–	–
O=C(CN1CCOCC1)Nc1ccccc1F	–	–	–	–	·	–
O=C(Nc1ccc(NC(=O)c2ccccc2Cl)cc1)c1cccnc1	–	–	?	–	–	–
CC1CC(=O)N(CC(=O)Nc2ccc(Br)cc2)c2ccccc2S1(=O)=O (stereo not given)	–	–	–	–	–	–

Bioassay records (PubChem)
